These results are taken from article PMC12431657, “Discovery and mechanistic insights of dibenzoylmethane as a broad spectrum inhibitor of coronavirus” (PLOS Pathogens, 2025).

The structures appear in SMILES notation.

This assay deals with HCoV-229E. Also noted: species or system Huh-7. To be noted: 24 h, 10 µM; inhibitor.

For the compound `C=C1C(=O)O[C@@H]2[C@H]3O[C@]3(C)CC/C=C(\C)CC[C@@H]12` [Parthenolide], the “229E Inhibition rate” value worked out at 24.7.
